From PMC4336329 (PLoS ONE, 2015)
The campaign covered roughly 310,000 compounds. About 14,000 (4.5%) showed an effect of 50% or more. Effects have a minus sign here. For the sample, strong results were picked, then their nearest neighbours and some compounds at random.

Target: human ether-à-go-go-related gene (hERG) potassium channel (human, UniProt Q12809)
Test: primary screen, population patch clamp on CHO cells stably expressing hERG; higher = less effect of the substance
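Further: peak tail current of the secondary pulse compared with the same well before compound.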

Chain of human ether-à-go-go-related gene (hERG) potassium channel (Q12809 whole entry, looked up): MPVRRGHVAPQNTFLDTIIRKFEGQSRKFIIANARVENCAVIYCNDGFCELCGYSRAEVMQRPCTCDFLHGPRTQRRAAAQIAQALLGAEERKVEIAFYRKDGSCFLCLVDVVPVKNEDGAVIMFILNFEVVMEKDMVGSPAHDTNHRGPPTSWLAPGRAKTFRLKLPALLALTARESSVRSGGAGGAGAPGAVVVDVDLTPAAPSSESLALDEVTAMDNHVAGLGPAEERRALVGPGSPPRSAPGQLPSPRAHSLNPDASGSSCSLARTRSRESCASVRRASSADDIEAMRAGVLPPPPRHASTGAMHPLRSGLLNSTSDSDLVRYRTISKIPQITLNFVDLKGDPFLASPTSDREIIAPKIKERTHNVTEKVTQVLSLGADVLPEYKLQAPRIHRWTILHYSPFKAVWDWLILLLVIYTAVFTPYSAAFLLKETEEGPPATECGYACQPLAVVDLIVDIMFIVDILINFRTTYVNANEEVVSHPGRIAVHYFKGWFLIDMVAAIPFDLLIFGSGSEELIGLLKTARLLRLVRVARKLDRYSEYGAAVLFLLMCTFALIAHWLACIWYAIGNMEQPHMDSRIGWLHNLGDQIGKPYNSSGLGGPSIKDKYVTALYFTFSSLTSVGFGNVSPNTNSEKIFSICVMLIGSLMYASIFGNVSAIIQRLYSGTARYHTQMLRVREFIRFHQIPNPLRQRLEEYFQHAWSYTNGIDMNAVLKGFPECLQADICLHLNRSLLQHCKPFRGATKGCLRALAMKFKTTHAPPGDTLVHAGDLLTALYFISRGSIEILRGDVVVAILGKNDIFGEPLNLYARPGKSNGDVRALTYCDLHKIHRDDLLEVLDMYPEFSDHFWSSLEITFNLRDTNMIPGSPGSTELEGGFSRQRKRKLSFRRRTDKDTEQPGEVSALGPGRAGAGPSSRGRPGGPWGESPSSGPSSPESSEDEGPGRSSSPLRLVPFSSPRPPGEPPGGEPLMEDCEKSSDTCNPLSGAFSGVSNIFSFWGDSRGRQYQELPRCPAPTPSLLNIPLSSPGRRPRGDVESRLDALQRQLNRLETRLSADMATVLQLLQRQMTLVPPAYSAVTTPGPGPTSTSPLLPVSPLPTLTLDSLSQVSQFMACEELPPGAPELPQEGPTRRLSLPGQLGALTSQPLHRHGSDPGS

Going from `CC(=O)N1c2ccc(S(=O)(=O)N3CCC(C(=O)Nc4cccc(Cl)c4)CC3)cc2CC1C` (stereo not drawn) to `O=C(C1CCN(S(=O)(=O)c2ccc(Br)s2)CC1)N1CCc2ccccc21`, the “hERG current change (%, negative = inhibition) at 10uM” value falls from 15.1% to -46.8%.

First: O=c1cc(CO)oc(C(Nc2ccccn2)c2ccccc2F)c1O (stereo not drawn)
Second: CCOc1ccc(OCC)c(S(=O)(=O)NCc2ccccn2)c1
The “hERG current change (%, negative = inhibition) at 10uM” value of the first is higher: 17.5% for the first, -1.02% for the second.

First: CC(C)c1c(C(=O)N/N=C/c2ccsc2)nnn1-c1nonc1N
Second: NC(=O)c1nnn(-c2nonc2N)c1-c1ccc([N+](=O)[O-])cc1
The “hERG current change (%, negative = inhibition) at 10uM” value of the first is lower: 23.8% for the first, 24.7% for the second.

Compared with `O=c1c2cc(F)ccc2[nH]c(=S)n1CCCN1CCOCC1`, `COc1ccc(N2CC(C(=O)N3CCOCC3)CC2=O)cc1` (stereo not drawn) is higher in “hERG current change (%, negative = inhibition) at 10uM” value: -3.61% for the first, 18.3% for the second.

Going from `CC1(C)CC(=O)C2=C(C1)NC(=O)NC2c1ccc(Cl)cc1` (stereo not drawn) to `Cc1cc(C(=O)COC(=O)CN(C)S(=O)(=O)c2ccc(Cl)cc2)c(C)n1CC1CCCO1` (stereo not drawn), the “hERG current change (%, negative = inhibition) at 10uM” value falls from 17.3% to -55.2%.

Compared with `COc1cc(C(=O)OCC(=O)c2cc(C)n(CC3CCCO3)c2C)cc(OC)c1C` (stereo not drawn), `COc1cc(OC)c(C(=O)OCC(=O)c2cc(C)n(CC3CCCO3)c2C)cc1OC` (stereo not drawn) is higher in “hERG current change (%, negative = inhibition) at 10uM” value: -68% for the first, 13.3% for the second.

First: Cc1cc(C(=O)COC(=O)C2CCN(C(=O)c3ccc(Cl)cc3)CC2)c(C)n1CC1CCCO1 (stereo not drawn)
Second: COc1cc(OC)cc(C(=O)OCC(=O)c2cc(C)n(CC3CCCO3)c2C)c1 (stereo not drawn)
The “hERG current change (%, negative = inhibition) at 10uM” value of the first is higher: -15.2% for the first, -39% for the second.

Going from `Cc1cc(C(=O)COC(=O)CN(C)S(=O)(=O)c2ccc(Cl)cc2)c(C)n1Cc1cccs1` to `CCOC(=O)N1CCC(NC(=O)CC(NS(=O)(=O)c2ccc(Cl)cc2)c2ccco2)CC1` (stereo not drawn), the “hERG current change (%, negative = inhibition) at 10uM” value falls from -5.54% to -53%.

First: O=C(CC(NS(=O)(=O)c1ccc(Cl)cc1)c1ccco1)NC1CCCC1 (stereo not drawn)
Second: CCOC(=O)N1CCC(NC(=O)CC(NS(=O)(=O)c2ccc(C)cc2)c2ccco2)CC1 (stereo not drawn)
The “hERG current change (%, negative = inhibition) at 10uM” value of the first is lower: -8% for the first, -7.75% for the second.

First: CCc1cccc(C)c1NC(=S)NCC(c1cccnc1)N(C)C (stereo not drawn)
Second: CCCC(=O)NCc1cc(-c2nn(C)c(=O)c3ccccc23)ccc1OC
The “hERG current change (%, negative = inhibition) at 10uM” value of the first is lower: 5.1% for the first, 7.01% for the second.

Going from `CCc1nnc(NC(=O)C2CCN(c3cnccn3)CC2)s1` to `Cn1nc(C(=O)NC2CCCC2)c2ccccc2c1=O`, the “hERG current change (%, negative = inhibition) at 10uM” value falls from 4.24% to 1.63%.

Compared with `O=S(=O)(NCc1ccccn1)c1cc(OCC(F)(F)F)ccc1OCC(F)(F)F`, `COc1ccc(OC)c(S(=O)(=O)NCc2ccccn2)c1` is higher in “hERG current change (%, negative = inhibition) at 10uM” value: -69.9% for the first, 11.9% for the second.

Going from `COc1ccc(-c2nn(C)c(=O)c3ccccc23)cc1CNC(=O)C1CCCCC1` to `COc1ccc(-c2nn(C)c(=O)c3ccccc23)cc1CNC(=O)NC1CCCCC1`, the “hERG current change (%, negative = inhibition) at 10uM” value rises from -56.3% to -26.5%.

Compared with `COc1ccc(-c2nn(C)c(=O)c3ccccc23)cc1NC(=O)Cn1nc(C)c2ccccc2c1=O`, `COc1ccc(-c2nn(C)c(=O)c3ccccc23)cc1NC(=O)Cn1nc(-c2ccccc2)c2ccccc2c1=O` is higher in “hERG current change (%, negative = inhibition) at 10uM” value: -57.5% for the first, 5.06% for the second.

Going from `CCC(=O)Nc1cc(-c2nn(C)c(=O)c3ccccc23)ccc1OC` to `Cn1nc(-c2ccc(C(=O)NC3CCCCC3)cc2)c2ccccc2c1=O`, the “hERG current change (%, negative = inhibition) at 10uM” value falls from -11.4% to -52.4%.

First: Cn1nc(C(=O)NC2CCCCC2)c2ccccc2c1=O
Second: CCC1CCCCN1C(=S)NC1CCCCC1 (stereo not drawn)
The “hERG current change (%, negative = inhibition) at 10uM” value of the first is lower: -15.3% for the first, 17.2% for the second.

Compared with `COc1cc(/C=C/C(=O)Nc2ccc(C)cc2)cc(OC)c1OC`, `COc1ccc(OC)c(S(=O)(=O)N2CCC3(CC2)CC(=O)c2ccccc2O3)c1` is lower in “hERG current change (%, negative = inhibition) at 10uM” value: -2.49% for the first, -47.1% for the second.

First: c1ccc(CCc2nn3c(C4COc5ccccc5O4)nnc3s2)cc1 (stereo not drawn)
Second: Cc1[nH]c2ccccc2c1/C=N/NC(=O)CNC(=O)Cc1ccccc1
The “hERG current change (%, negative = inhibition) at 10uM” value of the first is lower: -1.79% for the first, 15.5% for the second.

Compared with `COc1ccc(/C=N/n2c(C3CCCCC3)n[nH]c2=S)c(OC)c1`, `COc1cccc(N2CC(C(=O)Oc3ccc4ccccc4c3)CC2=O)c1` (stereo not drawn) is lower in “hERG current change (%, negative = inhibition) at 10uM” value: 23.6% for the first, -7.91% for the second.

Going from `COc1ccc(N2CC(C(=O)N3CCC4(CC3)CC(=O)c3ccccc3O4)CC2=O)cc1` (stereo not drawn) to `COc1cccc(N2CC(C(=O)N3CCC4(CC3)CC(=O)c3ccccc3O4)CC2=O)c1` (stereo not drawn), the “hERG current change (%, negative = inhibition) at 10uM” value rises from -78.1% to -53.5%.

First: COc1ccc(N2CC(C(=O)N3CCN(c4ccccc4)CC3)CC2=O)cc1 (stereo not drawn)
Second: C=CCn1c(SCC(=O)c2ccc(NS(=O)(=O)c3ccccc3)cc2)nnc1-c1cccs1
The “hERG current change (%, negative = inhibition) at 10uM” value of the first is lower: -41.6% for the first, -19.5% for the second.
